Source: ChEMBL document CHEMBL3988442, “University of Dundee, Small-Polar-MMV Screening Library” (2021)
About 13,000 (27%) of roughly 48,000 compounds showed an effect of 50% or more. The list shows a part of the results.

What follows are molecules tested on Wolbachia pipientis (assay: Anti-Wolbachia Cell-Based Screen). Conditions: 5 µM.
Type: functional
Parameters: scale not given: in the data most compounds retested in dose-response had high values

Structure (SMILES)	Percent Effect [%]
Cc1ccc(C(=O)N2CCN(CC(O)c3ccc(F)cc3)CC2)s1 (stereo not given)	-1.791
O=C(CN1CCc2c(ncn2C2CC2)C1)NC1CCOCC1	127.5
CC(C)(C)S(=O)(=O)CCNC(=O)c1cnc(-c2ccccc2)nc1	-10.41
CC(C)c1ccc(C(O)CN2CCN(Cc3nccn3C)CC2)cc1 (stereo not given)	94.53
c1c[nH]c(-c2cn(CCSc3cnn[nH]3)nn2)n1	-6.5
CCOC(C)c1noc(CN2CCN(Cc3cccc(F)c3)CC2)n1 (stereo not given)	-0.1841
Cc1nc(N2CCCC2)nc2c1CCN(Cc1ccsc1)CC2.O=C(O)C(F)(F)F	4.858
Cc1cccc2c1nc(COCC(=O)O)n2-c1ccsc1	2.323
COCC(=O)N1CCC(c2cccc(Cc3ccc(F)cc3)n2)CC1	-12.66
CCc1nnc(CNC(=O)CCCN2CCCCC2)s1	-1.719
O=C(N1CCCO1)[C@]12COC[C@H]1CN(Cc1nccs1)C2.O=C(O)C(F)(F)F	-2.706
Cc1noc(C)c1CNC(=O)Nc1ccc(N2CCSCC2)cc1	101.4
COc1ccnc(N2CCN(C(=O)Cc3ccsc3)CC2)n1	128.2
COc1cccc(F)c1C(C)NC(=O)NCCc1ccc(C)nc1 (stereo not given)	1.538
O=C(NCc1ccnc(O)c1)NCC1CCCC1	-3.505
OCC(O)CSCc1cn(-c2ccc(Cl)c(Cl)c2)nn1 (stereo not given)	-1.515
Cc1nc(-c2ccccc2)cc2nn(CC(N)=O)c(=O)n12	117.5
CC1CCCCN1CCN(C)C(=O)c1cc(CN2CCC(O)CC2)on1 (stereo not given)	0.4872
Cc1nc(CCCNC(=O)Nc2ccc(F)cc2F)n[nH]1	105.4
N#Cc1ccc(OC2CCN(C(=O)Cc3cccs3)CC2)nc1	12.26
Cc1nc2c(c(C)c1CC(=O)NCc1ccccc1F)c(=O)[nH]n2C	107.2
CCc1cc(C(=O)N2CCC(C3CCN(c4ncccn4)CC3)C2)on1 (stereo not given)	-2.788

Structure (SMILES)	Percent Effect [%]
Cc1ccc(CN2CC(C(=O)N3CCCC3)C3(CCOCC3)C2)s1.O=C(O)C(F)(F)F (stereo not given)	-16.58
CS(=O)(=O)NCCNC(=O)c1ccc(OCc2ccccc2)nc1	7.359
CNC(=O)CN(C)c1nc(-c2ccc(C(N)=O)cc2)nc2c1CCNC2	117.3
Cc1occc1C(=O)N1CCC2(CC1)CC(c1cccnc1)C(=O)N2C (stereo not given)	-9.568
COc1cc(Br)c(S(=O)(=O)NC(=O)C(C)OC)cc1OC (stereo not given)	2.536
CC1CCCCN1C(=O)Cn1cnc(C#N)n1 (stereo not given)	-6.637
Cc1cnn(CCNCC(=O)Nc2ccc(Cl)cn2)c1	6.715
O=C(CCOc1ccccc1)NS(=O)(=O)Cc1ccccc1	-5.15
CNC(=O)C1CCCCN1C(=O)c1n[nH]c(=O)c2ccccc12 (stereo not given)	98.92
CN(CCO)C[C@@H]1CN(C(=O)c2c(F)cccc2Cl)C[C@@H]1CO	-7.74
O=C(CCc1cscn1)N1CCCC(c2ccn[nH]2)C1 (stereo not given)	-4.951
COc1ccc(S(=O)(=O)NCCC(O)c2ccccc2)c(C)c1 (stereo not given)	8.858
Cc1ccc(CNC2(Cc3cc(CC(C)C)on3)COC2)o1	0.7021
COCCN(C)C(=O)Cn1cccc(OC)c1=O	-3.023
CN1CCC(N(Cc2ccccc2)C(=O)c2ccn3ccnc3c2)CC1	0.1453
CC(NC(=O)Cc1cccs1)c1nnc2n1CCC2 (stereo not given)	95.59
O=S1(=O)CCC(S(=O)(=O)c2cccc(S(=O)(=O)N3CCOCC3)c2)C1 (stereo not given)	94.82
COc1cccc(CN2CCC3(CCN(c4ncc(C)cn4)CC3)C2)c1.O=C(O)C(F)(F)F	4.048
COCc1ncc(CN2C[C@@H](C(=O)O)[C@H](C(C)C)C2)cn1	0.5192
Cc1cc(C(=O)N2C[C@@H]3CCCO[C@@H]3[C@H](N3CCOCC3)C2)c(C)[nH]1	5.404
N#CCCN(Cc1ccco1)C(=O)CCCNC(=O)c1ccccc1	3.869
COc1cc(-c2cnnc(NCCSC)n2)cc(OC)c1OC	-5.891

Structure (SMILES)	Percent Effect [%]
COCCN(Cc1cccc(OCCO)c1)Cc1ccccc1F	0.9238
Cn1cc(S(=O)(=O)NCCc2nnc3ccccn23)cn1	-3.582
CCC1CN(C(=O)COc2ccc(C)nc2)CCO1 (stereo not given)	-3.761
CC(=O)N1Cc2ccccc2CC1C(=O)Nc1cc(C)ccn1 (stereo not given)	-13.21
CCOc1ccccc1NC(=O)Nc1cc(N2CCCC2)ncn1	-20.57
COCCNC(=O)N1CCN(C(C)C(=O)NC2CCCC2)CC1 (stereo not given)	-10.58
O=C(N[C@@H]1CC[C@@H](n2ccnc2)[C@@H]1O)c1cc2c(s1)CCC2	100.6
CCc1noc(CNc2nc(-c3cccnc3)nc3c2CCNCC3)n1	3.724
CCc1noc(CC)c1CNC(=O)Nc1cccc([S+](C)[O-])c1 (stereo not given)	-9.563
CC(C)N1CCCC(Cc2cncc(Br)c2)CC1 (stereo not given)	135.8
COc1ccccc1CC(=O)NC(CC(=O)O)c1ccc(F)cc1 (stereo not given)	7.485
CCOc1ccc(CN2CCN(CCOC)[C@@H]3CS(=O)(=O)C[C@@H]32)cc1	-4.58
Cc1cnc(NC2CCc3c(ccc(=O)n3C)C2)nc1 (stereo not given)	9.132
CN(C)CCOCC1CN(Cc2ccsc2)Cc2nnn(C)c21.O=C(O)C(F)(F)F.O=C(O)C(F)(F)F (stereo not given)	121.1
O=C(CNCCn1cccn1)NCC1(c2ccccc2)CC1	-4.744
CCN(CC)S(=O)(=O)NC(=O)c1cc(C)n(-c2ccccc2)n1	6.675
Cn1cccc1C(=O)N1C[C@@H]2COC[C@]2(CNS(C)(=O)=O)C1	-3.959
Cc1nc(Nc2cnccn2)cc(C2CCCN2)n1.Cl (stereo not given)	92.06
COc1ccc(OCc2nccc(-c3cc(C(=O)O)ccn3)n2)cc1	-32.77
O=C(NCc1nc[nH]n1)c1cc(COc2ccccc2F)[nH]n1	-17.12
COC(=O)CNC(=O)CSCc1nc(O)c2cc(C)sc2n1	28.1
